Results on 16 compounds are retold here after the supplement of paper PMC13094657.

The test system of test [1] is MDA-MB-231. As to the kind of experiment: cell viability relative to vehicle unstimulated control (fraction); higher = more viable cells. Conditions: pre-treatment time: 18 h then 24 h IFNg/TNF.
The subject of test [2] is MDA-MB-231. Description: kynurenine production, fold change vs DMSO IFNg/TNF control; higher = more kynurenine produced (less inhibition). Conditions: pre-treatment time: 18 h then 24 h IFNg/TNF. The essentials:
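After trichloroacetic acid and p-dimethylaminobenzaldehyde treatment, supernatants were read at 492 nm, with 0–100 μM standards. These came from MDA-MB-231 cells (7 × 10^4/well, 96-well plates) pre-treated 18 h with natural products in 0.1% DMSO and then exposed 24 h to IFNγ (1 U/ml) and TNF (6.25 ng/ml) at 37°C. Values for kynurenine production are fold changes over same-plate cytokine-stimulated vehicle wells, averaged over duplicate plates in the first screening round.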

Structures can show the parent of a compound that is named as a salt. ± gives the standard deviation of the averaged measurements.
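Wherever cell viability relative to vehicle unstimulated control is given: viability of the cells left after supernatant collection, read with Deep Blue dye added for 4 h, as absorbance at 570 nm minus 600 nm.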

For `CO[C@H]1O[C@@H]2O[C@@]3(C)CC[C@H]4[C@H](C)CC[C@@H]([C@H]1C)[C@@]24OO3` [Artemether] (compound dose: 10 uM), the cell viability with MDA-MB-231 [1] came out at 1 ± 0.11. Besides, in the test on MDA-MB-231 [2], the kynurenine production is 0.37 ± 0.12.
On the same counts, the results for `COc1ccc2c(c1O)-c1c(O)c(OC)cc3c1[C@H](C2)[N+](C)(C)CC3` [Magnoflorine] (compound dose: 10 uM) are 0.966 ± 0.05 and 0.937 ± 0.057.
For `CC(C)(O[C@@H]1O[C@H](CO)[C@@H](O)[C@H](O)[C@H]1O)[C@@H]1CC[C@](O)(CO)[C@H]2CC(=O)[C@@](C)(O)[C@@H]2C1` [Atractyloside A] (compound dose: 10 uM) the same measures were 0.986 ± 0.03 and 0.854 ± 0.057.
For `C[C@H]1[C@H](C)CC[C@]2(C(=O)O[C@@H]3O[C@H](CO[C@@H]4O[C@H](CO)[C@@H](O[C@@H]5O[C@@H](C)[C@H](O)[C@@H](O)[C@H]5O)[C@H](O)[C@H]4O)[C@@H](O)[C@H](O)[C@H]3O)CC[C@]3(C)C(=CC[C@@H]4[C@@]5(C)C[C@@H](O)[C@H](O)[C@@](C)(CO)[C@@H]5[C@H](O)C[C@]43C)[C@H]12` [Madecassoside] (compound dose: 10 uM) the same measures were 1.03 ± 0.042 and 0.817 ± 0.099.
With `CC(C)(O)[C@@H]1CC[C@](C)([C@H]2[C@@H](O)C[C@@]3(C)[C@@H]4C[C@H](O)[C@H]5C(C)(C)[C@@H](O[C@@H]6OC[C@@H](O)[C@H](O)[C@H]6O[C@@H]6O[C@H](CO)[C@@H](O)[C@H](O)[C@H]6O)CC[C@@]56C[C@@]46CC[C@]23C)O1` [Astragaloside III] (compound dose: 10 uM), in the test on MDA-MB-231 [1], the cell viability came to 1.03 ± 0.069. Further, the kynurenine production with MDA-MB-231 [2] was determined as 0.822 ± 0.018.
For the compound `COC(=O)C1=CO[C@@H](O[C@@H]2O[C@H](CO)[C@@H](O)[C@H](O)[C@H]2O)[C@H]2[C@@H]1C(=O)C[C@@H]2C` [Verbenalin] (compound dose: 10 uM), the cell viability in the test on MDA-MB-231 [1] worked out at 0.953 ± 0.052. Moreover, the kynurenine production in the test with MDA-MB-231 [2] turned out to be 0.834 ± 0.12.
Consider `CC(=O)O[C@@H]1C[C@@]23C[C@@]24CC[C@H](O[C@@H]2OC[C@@H](O)[C@H](O)[C@H]2O)C(C)(C)[C@@H]4CC[C@H]3[C@]2(C)C[C@@H]3O[C@]4(C[C@@H](C)[C@@H]3[C@@]12C)OC[C@@]1(C)O[C@@H]41` [26-Deoxyactein] (compound dose: 10 uM), for which, in the test on MDA-MB-231 [1], the cell viability worked out at 0.9809 ± 0.0077. Also, the kynurenine production with MDA-MB-231 [2] turned out to be 0.911 ± 0.22.
On the same counts, the results for `C=C1C(=O)O[C@H]2C[C@@H](C)[C@@H]3[C@@H](OC(C)=O)C[C@H](O)[C@@]3(C)[C@@H](OC(C)=O)[C@H]12` [Britannin] (compound dose: 10 uM) are 1.01 ± 0.043 and 0.268 ± 0.075.
For the compound `C[C@@H]1O[C@@H](O[C@@H]2[C@H](O)[C@@H](O)[C@H](O[C@H]3CC[C@@]4(C)C(CC[C@]5(C)C4C=C[C@]46OC[C@@]7(CCC(C)(C)CC74)[C@@H](O)C[C@]65C)C3(C)C)O[C@@H]2CO[C@@H]2O[C@H](CO)[C@@H](O)[C@H](O)[C@H]2O)[C@H](O)[C@H](O)[C@H]1O` (some centres not stated) [Saikosaponin C] (compound dose: 10 uM), in the test with MDA-MB-231 [1], the cell viability was determined as 0.928 ± 0.063. In addition, the kynurenine production in the test with MDA-MB-231 [2] worked out at 1.13 ± 0.18.
For `CC1(C)O[C@H]2CC(=O)OC[C@]23[C@H]2CC[C@@]4(C)[C@H](c5ccoc5)OC(=O)[C@H]5O[C@]54[C@]2(C)C(=O)C[C@@H]13` [Limonin] (compound dose: 10 uM), in the test with MDA-MB-231 [1], the cell viability is 0.9819 ± 0.0068. Also, the kynurenine production in the test on MDA-MB-231 [2] is 0.86 ± 0.3.
As for `C[C@]12C[C@@H](O)[C@@H]3C[C@@]1(O[C@@H]1O[C@H](CO)[C@@H](O)[C@H](O)[C@H]1O)[C@@]3(COC(=O)c1ccccc1)C(=O)O2` [Albiflorin] (compound dose: 10 uM), the cell viability in the test with MDA-MB-231 [1] was 0.963 ± 0.031. Further, the kynurenine production with MDA-MB-231 [2] was determined as 0.908 ± 0.031.
For `COC(=O)C1=CO[C@@H](O[C@@H]2O[C@H](CO[C@@H]3O[C@H](CO)[C@@H](O)[C@H](O)[C@H]3O)[C@@H](O)[C@H](O)[C@H]2O)[C@@H]2C(CO)=CC[C@H]12` [Genipin 1-β-D-gentiobioside] (compound dose: 10 uM), the cell viability with MDA-MB-231 [1] amounted to 0.849 ± 0.014. Moreover, the kynurenine production in the test on MDA-MB-231 [2] was found to be 0.718 ± 0.24.
On the same counts, the results for `Cc1ccc(C(C)C)cc1O` [Carvacrol] (compound dose: 10 uM) are 1.06 ± 0.036 and 0.855 ± 0.035.
On the same counts, the results for `CC(C)=CCCC1(C)CCC2(C)C3CCC4(C)C(C)C(=O)CCC4C3(C)CCC2(C)C1` (configuration not stated) [Shionone] (compound dose: 10 uM) are 1.02 ± 0.0034 and 0.776 ± 0.11.
As to `COc1ccc2c3c1O[C@H]1C[C@@H](O)C=C[C@@]31CCN(C)C2` [Galantamine hydrobromide] (compound dose: 10 uM), the cell viability in the test on MDA-MB-231 [1] was found to be 1.04. The kynurenine production with MDA-MB-231 [2] was determined as 0.792 ± 0.067.
Consider `C=C1CC/C=C(\C)CC[C@@H]2[C@@H]1CC2(C)C` [β-Caryophyllene] (compound dose: 10 uM), for which the cell viability in the test on MDA-MB-231 [1] turned out to be 0.9919 ± 0.0069. Moreover, in the test on MDA-MB-231 [2], the kynurenine production turned out to be 0.844 ± 0.19.
